High-throughput results from PubChem.
Hits are enriched below; roughly 3.9% of the tested compounds scored in any of these assays.
HT1080NT lethal: kills 2HG-producing HT-1080-NT fibrosarcoma cells. HT-1080-NT fibrosarcoma viability, CellTiter-Glo ATP luminescence, 48 h. 1.6% of 360,000 active. Potency, µM (top dose mostly 46.1 µM), for inactives: at the highest dose activity, negative = less viability, hits mostly cytotoxic. AID 686970;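 note: NT is the 2HG producing partner of a matched IDH1 knockdown line; 0% = DMSO-treated cells and -100% = media-only wells without cells; nearly all actives have a fitted effect of over 55% in size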
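Read-out is CellTiter-Glo luminescence after 10 minutes at room temperature, following 48 hours' compound treatment of HT-1080-NT cells (750 cells/well, RPMI, 5% FBS, 37 degrees C).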
TGFb SMAD3 inh: blocks TGF-b signaling; HepG2 CAGA-GFP TGF-b/SMAD3 reporter, GFP fluorescence, 18 h; TGF-beta stimulated, 500 pg/mL final; Potency, µM (titrated, usually from 46.1 µM), for the others: top-dose activity, negative = inhibition, actives largely listed as inhibitors; 1.2% of 410,000 active; note: % is set by controls: 0 for no effect and ±100 for the full control effect; nearly all actives have a fitted effect of over 65% in size
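GFP signal (ex488/em500-530) from TGF-beta-stimulated HEPG2 CAGA-GFP cells, 500 pg/mL final, 18 h at 37 degrees C in DMEM plus 1% FBS, normalized to unstimulated and DMSO-stimulated controls.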
ATXN viability: viability counter-screen for ATXN expression inhibitors. S2 cells (HEK-293 line with an ATXN2-luciferase reporter) viability, CellTiter-Fluor protease fluorescence, 24 h. Potency, µM (titrated, usually from 56.7 µM), hits mostly cytotoxic. 0.49% of 400,000 active. AID 651635; note: nearly all actives have a fitted effect of over 40% in size
ATXN2 expr inh: ATXN2 expression inhibition; HEK-293 ATXN2-luciferase reporter, luminescence, 24 h; Potency, µM (top dose mostly 57 µM), inactives show top-dose activity change, negative = inhibition, actives largely listed as inhibitors; 0.72% of 360,000 active; AID 1745845; note: % is set by controls: 0 for no effect and ±100 for the full control effect; nearly all actives have a fitted effect of over 55% in size
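ATXN2-luciferase reporter cells (luciferase flanked by upstream and downstream ATXN2 gene portions) were treated 24 h at 37 °C with compounds at up to 57 uM. SteadyGlo luminescence gave expression; GF-AFC fluorescence gave viability.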
HT1080 IDH1KD tx: HT-1080 IDH1 knockdown cell toxicity (counter line) | HT-1080 IDH1 knockdown viability, ATP luminescence, 48 h | Potency, µM (highest dose often 46.1 µM), inactives show at the highest dose activity, negative = toxicity, hits mostly cytotoxic | 2% of 360,000 active;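 note: 0% = DMSO wells and -100% = cell-free medium wells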
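Luminescent ATP read-out (CellTiter-Glo, 10 min at room temperature) after 48 h compound exposure at 37 °C gave viability of IDH1-knockdown HT-1080 cells. Activity was normalised to DMSO and cell-free wells, then fitted as concentration-response curves.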
HepG2 tox: HepG2 cytotoxicity, counter-screen for TGF-b inhibitors; 0.76% of 410,000 active; AID 588856; HepG2 CAGA-GFP viability, ATP luminescence, 18 h; Potency, µM (titrated, usually from 46.1 µM), for inactives: at the top dose activity change, negative = cytotoxicity, usual class: cytotoxic
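CellTiter-Glo luminescence gave cytotoxicity after 18 hours at 37 degrees C. The cells were HepG2 CAGA-GFP in 1% FBS DMEM, stimulated with 500 pg/mL TGF-beta after compound addition. %Activity was normalised to no-cell wells (complete cell-killing) and DMSO (no toxicity), and curves were fitted and classified.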
The depositor's hits bear a star; i = inactive; ? = inconclusive; . = not tested or not shown; ! = not confirmed by another sample; [ ] = dose if it differs, or a comment. Calls come from the whole dose curve; as a rule, active = well fitted curve in the direction sought with a large enough effect; inconclusive = small, poorly fitted or top-dose-only effect, or another doubt; inactive = no such curve, though single readings can be large; an effect the other way counts as inactive or inconclusive. Potency is the fitted concentration of half-maximal effect.

SMILES	HT1080NT lethal	TGFb SMAD3 inh	ATXN viability	ATXN2 expr inh	HT1080 IDH1KD tx	HepG2 tox
Fc1ccccc1NC(=S)N/N=C/c1ccccc1Br	7.1µM*	20%	i	67%	7.1µM*	-6%
OC[C@H]1O[C@@H](n2cnc3c(NC4CCCC4)nc(Cl)nc32)[C@H](O)[C@@H]1O	-4%	5%	i	10%	7%	-3%
COc1ccc(NC(=O)c2ccc([N+](=O)[O-])o2)cc1	-4%	11µM*	i	4%	?	-68%
CC(=O)Nc1ccc(C(=O)N/N=C/c2cc(Br)cc(Br)c2O)cc1	?	?	i	25µM*	?	-112%
Oc1ccccc1C=NNc1nc2ccccc2s1	18µM*	?	i	8%	8.2µM*	-44%
CCC1CCCCN1CCCNC(=O)c1ccc2c(c1)N(Cc1ccccc1F)C(=O)c1ccccc1S2(=O)=O (configuration not stated)	.	11µM*	i	?	.	-64%
COc1ccccc1CCc1nnc(CCC(=O)N(C)Cc2cccc3cnccc23)o1	-2%	-20%	i	0%	1%	-17%
CCCCNC(=O)C(=O)Nc1ccc2c(c1)N(S(=O)(=O)c1cccs1)CCC2	?	7%	?	.	8.2µM*	-31%
Cc1ccnc2c(N)cccc12	.	-8%	.	.	.	-22%
Cc1ccc(C(=O)N/N=C/c2ccc([N+](=O)[O-])s2)cc1	?	?	i	2.2µM*	?	-29%
O=C(/C=C\Nc1ccc2c(c1)OCO2)c1cccs1	?	9%	?	13%	6.5µM*	-44%
C#Cc1cccc(Nc2ncnc3cc(OCCOC)c(OCCO)cc23)c1	.	.	.	-28%	.	.
O=C(Nc1cccc(C(F)(F)F)c1)C1Cc2c(-c3cccc(F)c3)ccnc2O1 (configuration not stated)	?	?	?	?	?	-19%
O=C(Oc1cccc2c(O)cccc12)c1ccccc1	-14%	14µM*	?	-21%	3%	-116%
OC1(c2ccc(Cl)c(Cl)c2)C[n+]2ccccc2N1Cc1ccccc1 (configuration not stated)	18µM*	?	.	35µM*	21µM*	-90%
Cc1ccc2ccc(C(Nc3ccccn3)c3ccccc3)c(O)c2n1 (configuration not stated)	-30%	?	i	?	-22%	-21%
COc1ccccc1CCn1cnc(C)c1CC(C)C	?	.	?	0%	?	.
COc1cc2ncc3c(-c4ccccc4)nn(-c4ccc(C)cc4)c3c2cc1OC	.	?	i	9%	.	-34%
O=C(c1[nH]ncc1-c1cccc(Br)c1)C1CO1 (configuration not stated)	26µM*	?	?	-36%	?	-13%
S=c1[nH]nc(Cc2ccccc2)n1Cc1ccco1	35µM*	6%	i	-7%	?	-81%
CCc1noc(C)c1C(=O)Nc1nc2ccc(F)cc2s1	-10%	-20%	i	49%	-14%	-6%
COc1ccc(CNc2nc(-c3ccc(OC)c(OC)c3)cc(C(F)(F)F)n2)cc1	.	?	i	1%	.	-24%
c1ccc(-c2oc3ncnc(NCCCn4ccnc4)c3c2-c2ccccc2)cc1	?	?	i	-35%	?	-38%
C/C(=N\Nc1ccc(Cl)cc1)c1c(O)cc(C)oc1=O	?	7%	i	-4%	23µM*	8%
CCc1ccc(C(O)c2ncc(-c3ccc(C(F)(F)F)cc3)[nH]2)cc1 (configuration not stated)	-21%	16µM*	i	-17%	7%	-75%
SMILES	HT1080NT lethal	TGFb SMAD3 inh	ATXN viability	ATXN2 expr inh	HT1080 IDH1KD tx	HepG2 tox
Cn1c(=O)c(-c2c(Cl)cccc2Cl)cc2cnc(Nc3cccc(C(=O)O)c3)nc21	.	.	.	51%	.	.
COCCN1Cc2cccc(C(=O)Nc3ccc(-c4nc5ccccc5[nH]4)cc3)c2C1=O	10%	0%	i	-6%	-1%	-1%
CCCCC[C@@H](C)N1C[C@@H](COCc2ccccc2)Oc2cc(N3CC[C@H](N(C)C)C3)ccc2S1(=O)=O	21µM*	.	.	?	?	.
CCc1ccccc1NC(=O)Cn1c(=O)n(Cc2ccc3c(c2)OCO3)c(=O)c2ccc(C(=O)NC3CCCCC3)cc21	.	26%	i	16%	.	-54%
CC(=O)c1cc(-c2ccc(F)cc2)n(CC(=O)NC2CCCCCC2)c1C	.	-17%	.	.	.	7%
C#CCN(C[C@@H]1[C@@H](OC(=O)Nc2cccs2)[C@@H](OC(=O)Nc2cccs2)Cn2c(=O)ccc(=O)n21)S(=O)(=O)c1ccc(C)cc1	18µM*	5.6µM*	3.5µM*	3.5µM*	16µM*	5µM*
CCOc1ccc(CC(=O)Nc2c(C(=O)c3ccccc3)oc3ccc(OC)cc23)cc1OCC	.	-1%	i	13%	.	-18%
CSc1cccc(Nc2cc(C(=O)NCCc3ccc(Cl)cc3)c3ccccc3n2)c1	.	10µM*	i	?	.	-33%
Cc1nc([N+](=O)[O-])c(Br)n1CC(=O)c1ccc(Br)cc1	21µM*	?	?	-19%	?	-94%
C(=C\c1ccccc1)/CN1CCN(C(c2ccnc3ccccc23)c2nnnn2C2CCCC2)CC1 (configuration not stated)	-29%	10µM*	?	-26%	?	-44%
O=C(NC1CCCCC1)c1ccc([N+](=O)[O-])o1	?	?	i	9%	?	-18%
O=[N+]([O-])c1nccn1CO[C@@H](CO)[C@H](O)CO	.	.	i	0%	.	.
N#Cc1c(-c2ccc(Cl)cc2)c(-c2ccc(Cl)cc2)nn(CCOC(=O)CCC(=O)O)c1=O	5.2µM*	?	?	-10%	7.3µM*	-3%
Cc1ccc2nc(-c3ccsc3)c(Nc3ccccc3C)n2c1	.	-17%	i	10%	.	-34%
CCOC(=O)c1[nH]cnc1N=Nc1c(O)ccc2ccccc12	5.8µM*	0%	10µM*	11µM*	6.5µM*	4%
COCCNCCCn1c(C(=O)CF)c(-c2ccc(C)cc2)c2c(N)ncnc21	.	.	.	18%	.	.
CC(C)Cc1nnc(NC(=O)CCC(=O)N2CCN(Cc3ccc(F)cc3)CC2)s1	13%	-9%	i	-18%	0%	-9%
C=CC(=O)N=c1sc2ccccc2n1-c1ccccc1	13µM*	10µM*	.	18%[11.3 µM]	10µM*	4.5µM*
